# An excerpt weighted towards active compounds, which were near 0.78% of everything screened.
# BLM inh-1 = blocks DNA unwinding by human BLM helicase. P54132. recombinant BLM DNA unwinding, fluorescence dequenching. Potency, µM (series often up to 56.1 µM), without a hit: top-dose activity change, negative = inhibition, usual class: inhibitors. actives 0.2% (n = 350,000);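 also: plate controls were vehicle for no effect and no enzyme for full effect; nearly all actives have a fitted effect of over 35% in size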
# L3MBTL1 inh-1 = blocks human L3MBTL1 | Q9Y468 | AlphaScreen L3MBTL1–H3K9me1 peptide binding | Potency, µM (top dose mostly 57.1 µM), without a hit: at the top dose activity, negative = inhibition, actives largely listed as inhibitors | actives 0.66% (n = 230,000) | AID 485360; also: % is scaled to controls: 0 for no effect and ±100 for the full control effect; nearly all actives have a fitted effect of over 60% in size
#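 L3MBTL1 50 nM + b-AHA-H3(1-15)K9me1 75 nM, 30 min RT; compound added, 30 min RT; streptavidin donor/Ni-chelate acceptor beads 10 ug/mL each final, 30 min RT dark; AlphaScreen read.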
# RECQ1 inh-1 = blocks DNA unwinding by human RECQ1; P46063; RECQ1 DNA unwinding, red fluorescence kinetic read; Potency, µM (doses to about 57.3 µM), for inactives: top-dose activity, negative = inhibition, usual class: inhibitors; actives 0.54% (n = 240,000); AID 2549;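 also: plate controls were vehicle for no effect and no enzyme for full effect; nearly all actives have a fitted effect of over 30% in size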
#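 50 nM RECQ1T1 preincubated 15 min with compound in Tris pH 8.0 buffer with MgCl2, DTT, Tween-20 and 2.5 ug/ml poly(dI-dC); started with 200 nM TAMRA/BHQ-2 forked duplex and 2 mM ATP. Unwinding read as fluorescence (525/598 nm), two reads 2 h apart.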
# APE1 inh = inhibitors of human APE1 endonuclease; P27695; recombinant APE1, TAMRA/BHQ-2 abasic DNA cleavage fluorescence; actives 0.35% (n = 350,000); Potency, µM (titrated, usually from 65.8 µM), inactives show at the highest dose activity change, negative = inhibition, usual class: inhibitors;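 also: plate controls were vehicle for no effect and reference inhibitor for full effect; nearly all actives have a fitted effect of over 55% in size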
# Target sequence (P27695 whole entry, looked up): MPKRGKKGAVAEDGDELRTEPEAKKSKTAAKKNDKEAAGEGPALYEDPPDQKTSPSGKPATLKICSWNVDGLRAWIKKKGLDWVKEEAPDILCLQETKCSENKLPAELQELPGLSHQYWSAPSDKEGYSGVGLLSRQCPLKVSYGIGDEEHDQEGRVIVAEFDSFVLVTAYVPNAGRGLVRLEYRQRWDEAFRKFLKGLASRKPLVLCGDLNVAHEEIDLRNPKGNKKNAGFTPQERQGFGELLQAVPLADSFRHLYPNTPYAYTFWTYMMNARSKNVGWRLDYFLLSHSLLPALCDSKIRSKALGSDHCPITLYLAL
#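 Readout is kinetic fluorescence (ex 525, em 598 nm) from cleavage of 50 nM TAMRA/BHQ-2 THF abasic duplex by 0.75 nM APE1, compound added 15 min beforehand at RT.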
# BLM inh-2 = BLM (human) helicase inhibition, confirmation; BLM DNA unwinding, fluorescence quenching, biochemical; actives 40% (n = 220); shares compounds with BLM inh-1; Potency, µM, without a hit: max response, negative = inhibition, hits mostly inhibitors;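 also: strand separation dequenches TAMRA so unwinding raises red fluorescence; series mostly up to about 69 µM; % is scaled to controls: 0 for no effect and ±100 for the full control effect; nearly all actives have a fitted effect of over 45% in size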
# RECQ1 inh conf = confirmation of human RECQ1 helicase inhibitors | RECQ1 helicase DNA unwinding, fluorescence | Potency, µM (highest dose often 229 µM), for the others: top-dose activity change, negative = inhibition, most hits filed as inhibitors | actives 28% (n = 610) | shares compounds with RECQ1 inh-1; also: % is scaled to controls: 0 for no effect and ±100 for the full control effect; nearly all actives have a fitted effect of over 45% in size
# RECQ1 ADP FP = displaces ADP in a fluorescence polarization counter-screen for RECQ1 hits; shares compounds with RECQ1 inh-1; ADP fluorescence polarization displacement counterscreen; Potency, µM (highest dose often 228 µM), inactives show at the top dose activity change, negative = inhibition, hits mostly inhibitors; actives 27% (n = 530); also: % is scaled to controls: 0 for no effect and ±100 for the full control effect; nearly all actives have a fitted effect of over 45% in size
# RECQ1 inh-2 = RECQ1 helicase inhibition confirmed, round 2. shares compounds with RECQ1 inh-1. Potency, µM (doses to about 119 µM), inactives show at the top dose activity, negative = inhibition, actives largely listed as inhibitors. recombinant RECQ1 DNA unwinding, red fluorescence. actives 15% (n = 1,100). AID 504841; also: % is scaled to controls: 0 for no effect and ±100 for the full control effect; nearly all actives have a fitted effect of over 50% in size
# L3MBTL1 inh-2 = validation of human L3MBTL1 methyl-lysine binding inhibitors. shares compounds with L3MBTL1 inh-1. L3MBTL1 methyl-lysine binding inhibition, biochemical qHTS. Potency, µM, most hits filed as inhibitors. actives 91% (n = 500). AID 540279; also: nearly all actives have a fitted effect of over 70% in size
# AlphaScreen ctr2 = counter-screen for L3MBTL1 inhibitors: AlphaScreen signal interference; shares compounds with L3MBTL1 inh-1; AlphaScreen counterscreen, signal inhibition; Potency, µM (highest dose often 57.1 µM), inactives show at the top dose activity change, negative = inhibition, most hits filed as inhibitors; 500 tested, under 10 active; AID 602224; also: 0% is about no effect
# Active calls of the source: *; i = inactive; ? = inconclusive; / = not tested or not shown; ! = a repeat was not active; [ ] = dose if it differs, or a comment. Calls follow the shape of the dose curve; as a rule, active = well fitted curve in the direction sought with a large enough effect; inconclusive = small, poorly fitted or top-dose-only effect, or another doubt; inactive = no such curve, though single readings can be large; an effect the other way counts as inactive or inconclusive. Potency is read from the fitted curve at half-maximal effect.
SMILES,BLM inh-1,L3MBTL1 inh-1,RECQ1 inh-1,APE1 inh,RECQ1 inh conf,RECQ1 inh-2,others
Cc1c2oc3c(C)ccc(C(=O)N[C@@H]4C(=O)N[C@H](C(C)C)C(=O)N5CCC[C@H]5C(=O)N(C)CC(=O)N(C)[C@@H](C(C)C)C(=O)O[C@@H]4C)c3nc-2c(C(=O)N[C@@H]2C(=O)N[C@H](C(C)C)C(=O)N3CCC[C@H]3C(=O)N(C)CC(=O)N(C)[C@@H](C(C)C)C(=O)O[C@@H]2C)c(N)c1=O,?,/,3.5µM*,13µM*!,1.4µM*,/,BLM inh-2=?
CCc1nn(CC(=O)NCCN(CC(C)C)CC(C)C)c(=O)c2cc3sc(C)cc3n12,-2%,/,/,/,/,/,
C#CCn1c(=NC(=O)c2ccc(S(=O)(=O)N3CCCc4ccccc43)cc2)sc2cc(S(N)(=O)=O)ccc21,-4%,-4%,0%,2%,-7%,/,RECQ1 ADP FP=20%
Cc1ccc(C(C)C)c(OCc2ccc(C(=O)Nc3ccc(S(N)(=O)=O)cc3C)o2)c1,-17%,/,/,/,/,/,
COc1ccccc1Nc1nnc(SCC(=O)N2CCCC2=O)s1,-1%,1%,-11%,1%,/,/,
COc1cc(-c2coc3cc(OC)c(OC)c(OC)c3c2=O)cc(OC)c1OC,4%,/,-3%,-1%,/,/,
O=C(C1COc2ccccc2O1)N1CCCC1 (configuration not stated),-4%,/,-4%,1%,/,/,
CC[C@H](C)[C@H](NC(=O)[C@H](Cc1ccc(O)cc1)NC(=O)[C@@H]1CCCN1C(=O)[C@H](CCCCN)NC(=O)[C@@H](N)CCCCN)C(=O)N[C@@H](CC(C)C)C(=O)O,2%,/,-9%,?,/,/,
O=C(CSc1nnc(-c2ccc(C(F)(F)F)cn2)o1)Nc1ccccc1Cl,-4%,32µM*,6%,0%,/,/,L3MBTL1 inh-2=21*;AlphaScreen ctr2=1%
CC1(C)CC(=O)/C(=C(\O)CCCN2C(=O)c3ccccc3C2=O)C(=NCC(=O)O)C1,0%,/,i,15%,-2%,/,RECQ1 ADP FP=2%
O=c1c2cc(N3CCOCC3)ccc2[nH]c(=S)n1Cc1ccc(Cl)cc1,-9%,/,-4%,2%,/,/,
COC(=O)c1sc2ccccc2c1NC(=O)c1ccc(S(=O)(=O)N2CC(C)CC(C)C2)cc1 (configuration not stated),4%,10%,-2%,1%,13%,/,RECQ1 ADP FP=-15%
COc1cccc(=O)c2c(C)n(-c3ccc(C(=O)O)cc3)c(C)c12,2%,25µM*,?,?,/,?,L3MBTL1 inh-2=21*;AlphaScreen ctr2=-15%
O=C(N/N=C/c1cccc(F)c1)c1cc(-c2ccco2)nc2ccccc12,11µM*,5.6µM*,22µM*,4.5µM*,28µM*,/,BLM inh-2=5.8µM*;RECQ1 ADP FP=?
O=C(CSc1nnnn1-c1ccc(F)cc1)c1ccc(O)c(O)c1,-1%,/,5µM*,6%,-10%[114 µM],?,RECQ1 ADP FP=5%[91.9 µM]
Cc1sc(NC(=O)/C=C/c2ccc3c(c2)OCO3)nc1-c1ccccc1,-9%,1%,-14%,21%,/,/,
O=C(NC1CCC(O)CC1)c1cc(-c2ccco2)nc2ccccc12 (configuration not stated),-25%,/,22µM*,?,/,?,
O=C(Nn1c(C2CCCCC2)nc2ccccc2c1=O)c1ccc(Cl)c([N+](=O)[O-])c1,-4%,4%,0%,-8%,/,/,
COc1ccc(/C=C2\SC(=O)N(CC(=O)Nc3ccc(O)cc3)C2=O)cc1OC,-2%,/,/,-11%,/,/,
O=C(Nc1nc(-c2ccccn2)cs1)C1COc2ccccc2O1 (configuration not stated),3%,11µM*,3%,4%,/,/,L3MBTL1 inh-2=12*;AlphaScreen ctr2=-65%
Cc1c(CCOC(=O)c2ccc(N3CCOCC3)c([N+](=O)[O-])c2)sc[n+]1CC#N,-1%,/,?,12%,/,?,
CN(CCC#N)C(=O)COC(=O)c1c2c(nc3ccccc13)/C(=C/c1ccco1)CC2,14µM*,10µM*,16µM*,14µM*,/,?,BLM inh-2=?;L3MBTL1 inh-2=2.1*;AlphaScreen ctr2=?
COc1ccc2c(c1)O[C@@H](c1ccc3c(c1)OCO3)[C@H](OC(=O)NS(=O)(=O)c1ccc(C)cc1)C2=O,4%,/,-2%,6%,/,/,
Cc1ccc(Nc2nc(Nc3ccc(Cl)cc3)nc(N3CCOCC3)n2)cc1,/,/,/,/,-15%[69.1 µM],/,
COc1cc(/C=C2\C(=O)N(c3ccc(NC(C)=O)cc3)N=C2c2ccccc2)ccc1O,0%,-3%,30%,?,/,/,
SMILES,BLM inh-1,L3MBTL1 inh-1,RECQ1 inh-1,APE1 inh,RECQ1 inh conf,RECQ1 inh-2,others
Cc1[nH]c2ccccc2c1C(=O)COC(=O)C1CC(=O)N(Cc2ccco2)C1 (configuration not stated),0%,-7%,-1%,-2%,/,/,
O=C(NCc1ccco1)c1ccc(S(=O)(=O)N2CCCCC2)cc1,-1%,2%,-6%,6%,/,/,
Cc1ccc(Nc2nc(N)nc(CN3CCCCCC3)n2)cc1,2%,?,4%,3%,/,/,
CNc1ccc(Br)cc(C(=O)/C=C/c2ccc(Cl)cc2Cl)c1=O,-12%,-15%,-27%,-7%,/,/,
COc1ccc(C2=Nn3c(nnc3-c3ccccc3Cl)SC2)cc1O[C@H]1CCOC1,/,/,/,-8%,/,/,
Cc1ccc(SCC(=O)c2ccc(CC(=O)O)s2)cc1,25µM*,?,25µM*,-12%,/,7%,BLM inh-2=?
Cn1nnc(NC(=O)c2ccc3ccccc3c2)n1,-13%,-26%,-5%,-6%,/,/,
Cc1cc(-c2nc3c4c5c(sc4[nH]c(=O)n3n2)CCC5)c(C)o1,14µM*,8.9µM*,13µM*,?,18µM*,?,BLM inh-2=11µM*;RECQ1 ADP FP=?;L3MBTL1 inh-2=9.5*;AlphaScreen ctr2=-1%
CC1(C)CC2CC(C)(CN2S(=O)(=O)c2ccc(C(=O)Nc3cc(S(=O)(=O)N4CCOCC4)ccc3Cl)cc2)C1 (configuration not stated),-7%,4%,-9%,?,0%,/,RECQ1 ADP FP=8%
C=CCn1c(O)c(N=NC(=O)CNC(=O)/C=C/c2ccco2)c2ccccc21,?,?,?,?,/,?,
O=C(CSc1nc(-c2ccccc2)nc2c1Cc1ccccc1O2)Nc1ccc(C(=O)O)cc1,10µM*,10µM*,8.9µM*,1%,4%[69.1 µM],/,BLM inh-2=13µM*;L3MBTL1 inh-2=6*;AlphaScreen ctr2=?
Cc1ccc2nc(-c3ccc(O)c(O)c3)cn2c1,-20%,32µM*,/,?,/,/,L3MBTL1 inh-2=5.3*;AlphaScreen ctr2=-1%
O=C(c1cccc(Cl)c1)N(Cc1ccco1)Cc1ccccc1Cl,-7%,/,/,/,/,/,
